# In PubChem BioAssay (NCATS):
# Inconclusive results are not listed. A call without a number means that no potency is given here. For some assays here: Results with a measured potency or affinity are listed apart. Where a structure was tested more than once in an assay, its records may differ in their call. The source made the active and inactive calls.
# Tests used:
# [1] = Ebola virus entry assay, reporter ratio channel
# [2] = Ebola virus entry assay, blue channel (ratio component)
# [3] = Ebola virus entry assay, blue channel fluorescence
# [4] = Ebola virus entry cell assay, ratio channel
# [5] = Ebola virus entry reporter assay, green channel fluorescence
# [6] = High-throughput drug toxicity screening in the BPDCN cell line Gen2.2 (AID 1224824); settings: Gen2.2 BPDCN cells; at 45.8 µM (top of the series);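 further: cells exposed to compounds for 48 h before reading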
# In short: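 CellTiter-Glo luminescence read after 48 h compound exposure at 37 C defines viability; percent activity set with DMSO as 100% and bortezomib (9.2 uM final) as 0%. 500 exponentially growing cells per well, RPMI plus 10% FBS.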
# [7] = High-throughput drug toxicity screening in the BPDCN cell line Cal-1 (AID 1224825); settings: Cal-1 BPDCN cell viability, qHTS; at 45.8 µM (top of the series)
# In short: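 CellTiter-Glo luminescence after 48 h compound exposure; percent activity scaled with DMSO as 100% and bortezomib (9.2 uM final) as 0%. Cal-1 cells seeded at 500/well in RPMI, 10% FBS, no phenol red.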
# [8] = qHTS assay for measurement of the activity of small molecule inhibitors on Zika virus induced Caspase-3 activity in human iPSC derived neural progenitor cells (hNPCs) (AID 1224857; active means well fitted curve in the direction sought with a large enough effect; an effect the other way counts as inactive or inconclusive; further: nearly all actives have a fitted effect of over 65% in size); settings: hNPCs ZIKV-induced caspase-3/7, Caspase-Glo luminescence, 6 h; series mostly up to 45.7 µM
# In short: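 In medium with heparin 2 ug/ml and cyclopamine 2 uM, hNPCs (350 cells/well) received compound for one hour and then Zika virus at 2 FFU/cell; caspase activity was measured by Caspase-Glo 3/7 luminescence 6 h post-infection.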
# [9] = qHTS assay for measurement of the activity of small molecule inhibitors on Zika virus induced Caspase-3 activity in human astrocytoma cells (AID 1224859; active means well fitted curve in the direction sought with a large enough effect; an effect the other way counts as inactive or inconclusive); settings: SNB-19 ZIKV-induced caspase-3/7, luminescence, 6 h; series mostly up to 45.7 µM
# In short: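 A cell-based luminescent caspase-3/7 assay used SNB-19 cells infected with ZIKV (2 FFU/cell) for 6 h following 1 h compound pretreatment.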
# [10] = qHTS Screen of the MIPE 4.0 Collection Against Ewings Sarcoma (EW8) (AID 1259255; active means well fitted curve in the direction sought with a large enough effect; an effect the other way counts as inactive or inconclusive; further: potency means the concentration at half of the fitted maximal effect; nearly all actives have a fitted effect of over 35% in size); settings: EW8 Ewing sarcoma viability, CellTiter-Glo, 48 h; series mostly up to 45.8 µM
# In short: (§1)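 Viability screen: 48 h incubation at 37C, 95% humidity, 5% CO2 with serially titrated compound, followed by CellTiter-Glo readout.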
# [11] = qHTS Screen of the MIPE 4.0 Collection Against Ewings Sarcoma (TC32) (AID 1259256; active means well fitted curve in the direction sought with a large enough effect; an effect the other way counts as inactive or inconclusive; further: potency means the concentration at half of the fitted maximal effect; nearly all actives have a fitted effect of over 45% in size); settings: TC32 Ewing sarcoma viability, CellTiter-Glo, 48 h; series mostly up to 45.8 µM
# In short: as §1
# [12] = qHTS assay to identify small molecule inhibitors of chordoma cells - UCH-1 (AID 1259355; active means well fitted curve in the direction sought with a large enough effect; an effect the other way counts as inactive or inconclusive; further: nearly all actives have a fitted effect of over 55% in size); settings: UCH-1 chordoma viability, CellTiter-Glo, 48 h, combination; series mostly up to 46.1 µM
# In short: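 Screening used approved and investigational drugs in 15-point titration against 800 seeded cells per well. A fixed combination of auranofin with camptothecin, doxorubicin, rubitecan and topotecan followed compound addition, and growth was scored by CellTiter-Glo after 48hr.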
# [13] = qHTS assay to identify small molecule inhibitors of chordoma cells - UCH-2 (AID 1259356; active means well fitted curve in the direction sought with a large enough effect; an effect the other way counts as inactive or inconclusive); settings: UCH-2 chordoma viability, CellTiter-Glo ATP luminescence, 48 h; series mostly up to 46.1 µM
# [14] = Immunotoxin (HA22) sensitization/mitigation study. Vehicle arm (PBS) (AID 1159510); settings: cancer cells viability with PBS vehicle (HA22 study); series mostly up to 46.1 µM
# [15] = Immunotoxin (SS1P) sensitization/mitigation study. Vehicle arm (DMEM) (AID 1159513); settings: cell viability with vehicle (DMEM); series mostly up to 46.1 µM; further: potency means the concentration at half of the fitted maximal effect
# [16] = AC50: Channel type: primary unless noted, outcome: Channel type: primary unless noted
smiles,measurement,setting,value
CCCCc1oc2ccccc2c1C(=O)c1cc(I)c(OCCN(CC)CC)c(I)c1,AC50,[1]; [16],2.82 µM (active)
CCCCOCCOCCOCc1cc2c(cc1CCC)OCO2,outcome,[1]; [16],inactive
same,outcome,[2],inactive
C[C@](N)(Cc1ccc(O)c(O)c1)C(=O)O,outcome,[3],inactive
same,AC50,[1]; [16],22.4 µM (active)
same,outcome,[4],inactive
NC[C@H](O)c1ccc(O)c(O)c1,outcome,[3],inactive
same,AC50,[1]; [16],7.94 µM (active)
same,outcome,[4],inactive
C[C@@H]1CC(=O)NN=C1c1ccc(NN=C(C#N)C#N)cc1,outcome,[1]; [16],inactive
same,outcome,[2],inactive
CCc1c2c(nc3ccc(OC(=O)N4CCC(N5CCCCC5)CC4)cc13)-c1cc3c(c(=O)n1C2)COC(=O)[C@]3(O)CC,outcome,[3],inactive
same,AC50,[1]; [16],28.2 µM (active)
same,outcome,[4],inactive
COCCCOc1cc(C[C@@H](C[C@H](N)[C@@H](O)C[C@H](C(=O)NCC(C)(C)C(N)=O)C(C)C)C(C)C)ccc1OC,outcome,[1]; [16],inactive
same,outcome,[2],inactive
same,outcome,[5],inactive
same,outcome,[4],inactive
Cc1nc(N)nc(N)c1-c1ccc(Cl)c(Cl)c1,AC50,[1]; [16],28.2 µM (active)
CC/C=C(\C(=O)N[C@@H]1C(=O)N2C(C(=O)OCOC(=O)C(C)(C)C)=C(COC(N)=O)CS[C@H]12)c1csc(N)n1,outcome,[1]; [16],inactive
same,outcome,[2],inactive
CCCCCCCCCCCCCCCC[N+](C)(C)CC,AC50,[1]; [16],11.2 µM (active)
NC(=O)N/N=C/c1ccc([N+](=O)[O-])o1,outcome,[1]; [16],inactive
same,outcome,[2],inactive
CCCCCCC[N+](CC)(CC)CCCCc1ccc(Cl)cc1,AC50,[1]; [16],39.8 µM (active)
Cc1ccc2c(n1)Oc1ccc(C(C)C(=O)OCC(=O)N(C)C)cc1C2 (centres undefined),outcome,[1]; [16],inactive
CC/C(=C(\c1ccccc1)c1ccc(OCCN(C)C)cc1)c1ccccc1,AC50,[1]; [16],1.12 µM (active)
same,outcome,[1]; [16],inactive [Channel type: confirmation]
same,AC50,[4],1.26 µM (active)
CN(Cc1cnc2nc(N)nc(N)c2n1)c1ccc(C(=O)N[C@@H](CCC(=O)O)C(=O)O)cc1,outcome,[3],inactive
same,outcome,[1]; [16],inactive
same,outcome,[4],inactive
CN(C)[C@@H]1C(=O)C(C(N)=O)=C(O)[C@@]2(O)C(=O)C3=C(O)c4c(O)cccc4[C@@](C)(O)[C@H]3C[C@@H]12,outcome,[3],inactive
same,AC50,[1]; [16],31.6 µM (active)
same,outcome,[4],inactive
same,"cell viability, % of control (lower = more cytotoxic)",[6],333%
same,viability (% of control),[7],83.2%
same,Potency,[8],inactive
same,outcome,[9],inactive
same,Potency,[10],11.8 µM (active)
same,Potency,[11],6.62 µM (active)
same,Potency,[12],inactive
same,Potency,[13],inactive
CCc1nc(N)nc(N)c1-c1ccc(Cl)cc1,outcome,[3],inactive
same,AC50,[1]; [16],39.8 µM (active)
same,outcome,[4],inactive
CC#C[C@]1(O)CC[C@H]2[C@@H]3CCC4=CC(=O)CCC4=C3[C@@H](c3ccc(N(C)C)cc3)C[C@@]21C,outcome,[3],inactive
same,outcome,[1]; [16],inactive
same,outcome,[4],inactive
Cc1cc(OCCOCC[N+](C)(C)Cc2ccccc2)ccc1C(C)(C)CC(C)(C)C,AC50,[1]; [16],3.98 µM (active)
CN1CC[C@H](c2c(O)cc(O)c3c(=O)cc(-c4ccccc4Cl)oc23)[C@H](O)C1,outcome,[1]; [16],inactive
same,outcome,[2],inactive
COC(=O)Nc1nc2ccc(C(=O)c3cccs3)cc2[nH]1,AC50,[1]; [16],0.708 µM (active)
same,outcome,[1]; [16],inactive [Channel type: confirmation]
C[C@]12CC[C@@H]3c4ccc(O)cc4C[C@@H](CCCCCCCCCS(=O)CCCC(F)(F)C(F)(F)F)[C@H]3[C@@H]1CC[C@@H]2O (some centres undefined),outcome,[1]; Channel type: confirmation,inactive
same,outcome,[1]; Channel type: primary,inactive
same,outcome,[2],inactive
same,AC50,[4],2 µM (active)
CCC1=C[C@@H]2CN(C1)Cc1c([nH]c3ccccc13)[C@@](C(=O)OC)(c1cc3c(cc1OC)N(C)[C@H]1[C@@](O)(C(=O)OC)[C@H](OC(C)=O)[C@]4(CC)C=CCN5CC[C@]31[C@@H]54)C2,outcome,[1]; [16],inactive [Channel type: confirmation]
same,outcome,[2],inactive
same,AC50,[4],0.282 µM (active)
CCCNCC(O)COc1ccccc1C(=O)CCc1ccccc1 (centres undefined),outcome,[1]; [16],inactive [Channel type: confirmation]
same,outcome,[2],inactive
same,AC50,[4],8.91 µM (active)
O=C1CCc2ccc(OCCCCN3CCN(c4cccc(Cl)c4Cl)CC3)cc2N1,outcome,[1]; [16],inactive
same,outcome,[2],inactive
same,AC50,[4],14.1 µM (active)
Cc1cn([C@H]2C[C@H](N=[N+]=[N-])[C@@H](CO)O2)c(=O)[nH]c1=O,outcome,[1]; [16],inactive
same,outcome,[2],inactive
same,outcome,[4],inactive
Nc1cccc2c1CN(C1CCC(=O)NC1=O)C2=O (centres undefined),outcome,[1]; [16],inactive
same,outcome,[2],inactive
same,outcome,[5],inactive
same,outcome,[4],inactive
same,Potency,[14],inactive
same,Potency,[15],inactive
NC(=O)OCC(COC(N)=O)c1ccccc1,outcome,[1]; [16],inactive
same,outcome,[2],inactive
same,outcome,[5],inactive
same,outcome,[4],inactive
Cn1ccc2cc3c(cc21)CCN3C(=O)Nc1cccnc1,outcome,[1]; [16],inactive
same,outcome,[2],inactive
same,Potency,[14],inactive
same,Potency,[15],inactive
CCC(C)(C)C(=O)O[C@H]1C[C@@H](C)C=C2C=C[C@H](C)[C@H](CC[C@@H]3C[C@@H](O)CC(=O)O3)[C@H]21,AC50,[1]; [16],7.08 µM (active)
same,outcome,[2],inactive
same,outcome,[5],inactive
same,outcome,[4],inactive
same,Potency,[15],7.1 µM (active)
